Screen size: about 310,000 compounds; about 14,000 (4.5%) showed an effect of 50% or more. Effects have a minus sign here. What follows is part of a selection rich in strong results, with near analogues and random picks from the rest.
Molecular target: human ether-à-go-go-related gene (hERG) potassium channel (human, UniProt Q12809)
Test: primary screen, population patch clamp on CHO cells stably expressing hERG; higher = less effect of the substance
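Note: peak tail current of the secondary pulse compared with the same well before compound.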

human ether-à-go-go-related gene (hERG) potassium channel, sequence (Q12809 whole entry, looked up): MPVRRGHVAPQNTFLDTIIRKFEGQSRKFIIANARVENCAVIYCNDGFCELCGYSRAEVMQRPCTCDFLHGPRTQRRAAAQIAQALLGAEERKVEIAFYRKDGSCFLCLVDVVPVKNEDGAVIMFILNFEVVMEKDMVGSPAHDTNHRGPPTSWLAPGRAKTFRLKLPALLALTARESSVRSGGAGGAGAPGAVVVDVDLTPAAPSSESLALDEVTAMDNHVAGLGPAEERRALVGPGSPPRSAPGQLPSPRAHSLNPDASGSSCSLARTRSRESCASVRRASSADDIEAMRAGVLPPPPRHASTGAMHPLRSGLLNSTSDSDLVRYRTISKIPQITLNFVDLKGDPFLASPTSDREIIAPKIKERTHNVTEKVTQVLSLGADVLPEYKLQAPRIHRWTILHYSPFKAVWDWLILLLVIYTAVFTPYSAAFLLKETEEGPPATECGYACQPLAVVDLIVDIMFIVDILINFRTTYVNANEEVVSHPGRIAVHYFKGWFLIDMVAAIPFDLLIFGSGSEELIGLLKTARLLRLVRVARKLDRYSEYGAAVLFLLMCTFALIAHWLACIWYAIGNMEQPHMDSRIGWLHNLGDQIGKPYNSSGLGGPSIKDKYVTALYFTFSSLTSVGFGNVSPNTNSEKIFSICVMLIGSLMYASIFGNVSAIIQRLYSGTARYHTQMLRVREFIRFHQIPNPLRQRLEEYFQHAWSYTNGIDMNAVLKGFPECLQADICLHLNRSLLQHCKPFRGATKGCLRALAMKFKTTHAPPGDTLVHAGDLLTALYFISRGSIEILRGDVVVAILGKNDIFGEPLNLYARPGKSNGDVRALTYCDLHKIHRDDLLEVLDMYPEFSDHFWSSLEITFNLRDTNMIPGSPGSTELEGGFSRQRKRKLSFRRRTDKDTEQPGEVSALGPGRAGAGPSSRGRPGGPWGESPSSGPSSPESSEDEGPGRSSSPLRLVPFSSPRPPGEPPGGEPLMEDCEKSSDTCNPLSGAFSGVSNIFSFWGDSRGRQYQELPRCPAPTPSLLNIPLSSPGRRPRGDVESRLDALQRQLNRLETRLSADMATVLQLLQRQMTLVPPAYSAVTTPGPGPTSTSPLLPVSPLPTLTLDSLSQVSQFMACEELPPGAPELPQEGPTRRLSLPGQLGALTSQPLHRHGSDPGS

Compared with `CN1CCN(C(=O)/C(=C/c2cn(S(=O)(=O)N(C)C)c3ccccc23)NC(=O)c2ccccc2Cl)CC1`, `Cc1c(NS(=O)(=O)c2ccc(Cl)c(C(=O)OC(C)C(=O)N3CCOCC3)c2)c(=O)n(-c2ccccc2)n1C` (centres unmarked) is lower in “hERG current change (%, negative = inhibition) at 10uM” value: 20.2% for the first, 5.07% for the second.

Going from `COc1cc(/C=C/c2ccc3cccc(O)c3n2)ccc1O` to `COc1cc(N2C(=O)c3ccccc3C2=O)c(Cl)cc1C(=O)OCC(=O)NCc1ccco1`, the “hERG current change (%, negative = inhibition) at 10uM” value falls from -0.305% to -56.1%.

Compared with `Cc1cc(C)nc(Nc2nc(C)c3cc4c(cc3n2)OCO4)n1`, `CCn1c(COc2ccc(Cl)cc2)nnc1SCC(=O)Nc1ccc2c(c1)OCO2` is higher in “hERG current change (%, negative = inhibition) at 10uM” value: -3.78% for the first, 3.98% for the second.

Going from `Cc1ccc(S(=O)(=O)Nc2c(C)n(C)n(-c3ccccc3)c2=O)cc1C(=O)OC(C)C(=O)N(C)c1ccccc1` (centres unmarked) to `CCN(Cc1ccccc1)C(=O)C(C)OC(=O)c1cc(S(=O)(=O)Nc2c(C)n(C)n(-c3ccccc3)c2=O)ccc1C` (centres unmarked), the “hERG current change (%, negative = inhibition) at 10uM” value falls from -10.5% to -19.3%.

Compared with `CCN(Cc1ccccc1)C(=O)COC(=O)c1cc(S(=O)(=O)Nc2c(C)n(C)n(-c3ccccc3)c2=O)ccc1C`, `CCN(C(=O)COC(=O)c1cc(S(=O)(=O)Nc2c(C)n(C)n(-c3ccccc3)c2=O)ccc1Cl)C1CCCCC1` is higher in “hERG current change (%, negative = inhibition) at 10uM” value: -74.9% for the first, -49.9% for the second.

Going from `COc1cc(N2C(=O)c3ccccc3C2=O)c(Cl)cc1C(=O)OCC(=O)N1CCOCC1` to `COc1cc(N2C(=O)c3ccccc3C2=O)c(Cl)cc1C(=O)OCC(=O)N(C)C`, the “hERG current change (%, negative = inhibition) at 10uM” value falls from -9.43% to -28.5%.

Going from `Cc1c(NS(=O)(=O)c2ccc(Cl)c(C(=O)OCC(=O)NCc3ccco3)c2)c(=O)n(-c2ccccc2)n1C` to `Cc1c(NS(=O)(=O)c2ccc(Cl)c(C(=O)OC(C)C(=O)NCc3ccco3)c2)c(=O)n(-c2ccccc2)n1C` (centres unmarked), the “hERG current change (%, negative = inhibition) at 10uM” value falls from -51.9% to -77.5%.

Compared with `Cc1c(NS(=O)(=O)c2cc(C(=O)NCc3ccco3)cc(Cl)c2Cl)c(=O)n(-c2ccccc2)n1C`, `CN(c1ccccc1)S(=O)(=O)c1ccc(Cl)c(C(=O)OCC(=O)NCc2ccco2)c1` is higher in “hERG current change (%, negative = inhibition) at 10uM” value: -39.5% for the first, -25% for the second.

Going from `Cc1cnc(C(=O)OC(C)C(=O)NCc2ccccc2)cn1` (centres unmarked) to `Cc1nn(Cc2ccccc2)c(C)c1NC(=O)CCCn1nc([N+](=O)[O-])c(Cl)c1C`, the “hERG current change (%, negative = inhibition) at 10uM” value falls from 3.99% to -43%.

Compared with `Brc1ccc(CN2CCN(c3ccccn3)CC2)s1`, `O=S(=O)(c1ccc(Br)c2ccccc12)N1CCOCC1` is lower in “hERG current change (%, negative = inhibition) at 10uM” value: -5.6% for the first, -11.8% for the second.

Compared with `Cc1cc(C)cc(C(=O)N(C)C2CCCN(Cc3ccccc3F)C2)c1` (centres unmarked), `CCCNC(=O)N1c2ccccc2Sc2ccccc21` is higher in “hERG current change (%, negative = inhibition) at 10uM” value: -13% for the first, 10.5% for the second.

Compared with `Cc1cccc(-n2nc3c([n+]2[O-])CCc2nonc2-3)c1C`, `Cc1cccc2c3c([nH]c12)CCN(C)C3` is lower in “hERG current change (%, negative = inhibition) at 10uM” value: 11.4% for the first, 10% for the second.

Going from `O=C(CSc1ccc(Br)cc1)NC1CCS(=O)(=O)C1` (centres unmarked) to `COc1ccc(-c2ccc3nnc(SCC(=O)NCC4CCCO4)n3n2)cc1` (centres unmarked), the “hERG current change (%, negative = inhibition) at 10uM” value falls from 5.33% to -9.98%.

Going from `CCCN(CCC)C(=S)Nc1cc(C(=O)OC)ccc1C(=O)OC` to `Cc1c(Cl)c([N+](=O)[O-])nn1CCCC(=O)Nc1cccc(O)c1`, the “hERG current change (%, negative = inhibition) at 10uM” value rises from -38.2% to -10.8%.

Compared with `Cc1ccc(Cn2nc(C)c(NC(=O)CCCn3nc([N+](=O)[O-])c(Cl)c3C)c2C)cc1`, `Cc1nn(Cc2ccc(Cl)cc2)c(C)c1NC(=O)CCCn1nc([N+](=O)[O-])c(Cl)c1C` is lower in “hERG current change (%, negative = inhibition) at 10uM” value: -50.7% for the first, -64% for the second.

Compared with `Cc1nn(Cc2ccc(Cl)cc2Cl)c(C)c1NC(=O)CCl`, `Cc1nn(Cc2ccc(Cl)cc2Cl)c(C)c1NC(=O)Cn1nc([N+](=O)[O-])c(Cl)c1C` is higher in “hERG current change (%, negative = inhibition) at 10uM” value: -60.9% for the first, 1.33% for the second.

Going from `Cc1nn(Cc2ccc(Cl)cc2)c(C)c1NC(=O)Cn1nc([N+](=O)[O-])c(Cl)c1C` to `Cc1nn(Cc2ccc(Cl)cc2)c(C)c1NC(=O)CCCn1nc(C)c([N+](=O)[O-])c1C`, the “hERG current change (%, negative = inhibition) at 10uM” value falls from 2.42% to -64.5%.

First: Cc1c(Cl)c([N+](=O)[O-])nn1CCCC(=O)Nc1c(Cl)cccc1Cl
Second: Cc1c(Cl)c([N+](=O)[O-])nn1CCCC(=O)Nc1cccc(Cl)c1
The “hERG current change (%, negative = inhibition) at 10uM” value of the first is higher: -8.29% for the first, -51.7% for the second.

First: Cc1ccc(Cn2nc(C)c(NC(=O)CCCn3nc(C)c([N+](=O)[O-])c3C)c2C)cc1
Second: Cc1nn(Cc2ccccc2)c(C)c1NC(=O)CCCn1nc(C)c([N+](=O)[O-])c1C
The “hERG current change (%, negative = inhibition) at 10uM” value of the first is higher: -10.9% for the first, -16.3% for the second.

Compared with `Cc1nn(Cc2ccc(Cl)cc2Cl)c(C)c1NC(=O)NC12CC3CC(CC(C3)C1)C2`, `Cc1nn(Cc2c(Cl)cccc2Cl)c(C)c1NC(=O)CCCn1nc([N+](=O)[O-])c(Cl)c1C` is lower in “hERG current change (%, negative = inhibition) at 10uM” value: 7.38% for the first, -19.6% for the second.

Compared with `Cc1onc(-c2ccccc2Cl)c1-c1nc(-c2ccncc2)no1`, `O=C(Nc1ccc(-c2csc(-c3ccccc3)n2)cc1)c1ccccc1` is higher in “hERG current change (%, negative = inhibition) at 10uM” value: -10.9% for the first, 16.9% for the second.

Compared with `CC1(C)CNC(=O)CC(C)(C)N1`, `COc1cc2c(cc1OC)C(C)N(S(=O)(=O)c1cccs1)CC2` (centres unmarked) is lower in “hERG current change (%, negative = inhibition) at 10uM” value: 4.53% for the first, -12.9% for the second.

Going from `CCn1c(SCC(=O)N2CCCCC2)nc(O)cc1=O` to `Cn1c(SCC(=O)N2CCCCCC2)nc2c([nH]c3ccccc32)c1=O`, the “hERG current change (%, negative = inhibition) at 10uM” value rises from -7.46% to 6.91%.

First: Cc1ccc(C)c(-n2c(Cc3cc(=O)[nH]c(=O)[nH]3)nnc2SCC(=O)NCc2ccco2)c1
Second: COc1ccc(CNc2oc(C)nc2C#N)cc1
The “hERG current change (%, negative = inhibition) at 10uM” value of the first is higher: 4.83% for the first, -1.09% for the second.

Compared with `Cn1cccc1C(=O)N/N=C/c1c(Cl)cccc1Cl`, `Cc1c(Cl)c([N+](=O)[O-])nn1CCCC(=O)Nc1cccnc1` is lower in “hERG current change (%, negative = inhibition) at 10uM” value: 3.26% for the first, -2.96% for the second.

Source: paper PMC4336329 (PLoS ONE, 2015)
